# Laboratory results published in the supplement of paper PMC11417369.
# In all, about 25,000 sequences were measured (“ln(normalized median fluorescence intensity)”: median about 9.7, highest 2% from about 11 on). Only a selection was taken, and the highest values are over-represented in it overall.
# System: PfAP2-HC AP2 domain (GST-tagged)
# Test: gcPBM binding intensity (ln(normalized median fluorescence intensity)); higher = stronger DNA binding
# Outline: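 For binding intensity, the highest Masliner-normalised natural-log median intensity across replicate spots of either probe orientation was taken. Protein bound to the array was stained with Alexa488 anti-GST antibody and scanned at 488 nm. The protein, GST-tagged P. falciparum DNA-binding domains from E. coli at about 25 μg on average, had been applied for 1 h to an Agilent 4 × 180k array of primer-extended double-stranded 36-bp intergenic genomic probes and negative controls.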
row,Sequence,gcPBM binding intensity (ln)
1,GTATAATAGAAACACACACACACACCCAAAAAAAAA [CACACA_site2010],10.7
2,AAAATAAAATAAAACACAAAAAAATAAAACAAAATA [CACACA_negctrl_site16],9.78
3,ACCATACATACATACACACACACACGCATATTTATA [CACACA_site7386],11.2
4,AAAAAAACAGAAAACACACAAATTATCTTATAATTA [CACACA_site6282],9.8
5,ATTAAATGATCAAGGTGTACATTAACAAGAACTATA [XGTACX_site7022],9.72
6,ATGTTACTCAGACACACACACATAAAAAAACAAAAA [CACACA_site3249],10.4
7,GTGGTTATATATTAAGTGCATATTATAATTTTAAAC,9.52
8,AATATATAGCTAAAAACACACAAATATATACACATA [CACACA_site9203],9.97
9,TTTTTTTTTTTTCTGTGTACATATATAATATATATA [XGTACX_site1592],9.7
10,TATATATATATATATATATATATTAATATATATTAC [XGTACX_negctrl_site103],9.62
11,TCAATAATAAAAAACACACACAAAAAAAAATAATTA [CACACA_site2798],10.2
12,TATAGATACCTATACACACACACACGGACATATATA [CACACA_site7585],10.8
13,ATATTGACAGGAAAAATTTTCTTTGAATCTTTAAAA [CACACA_negctrl_site1191],9.29
14,TATACGCAGAAACACACACACAAAAAAAAAAAAAAA [CACACA_site427],10.5
15,TATAATATTATACATAGTACACATCACACATCGCAA [XGTACX_site4650],9.99
16,ACTTGACACCAACACACACACATATATAAAAAAAAA [CACACA_site756],11
17,AAAAATCAATTAGAAGAACACACGTAAATTTTTTTT [CACACA_site2396],9.76
18,TCTCATAGTAAACACACACACACACCCACATATATA [CACACA_site5034],10.6
19,TTTAATTTATATTTTGTGCACATCTTATTATATATA [GTGCAC_site9630],9.88

row,Sequence,gcPBM binding intensity (ln)
1,CATTATTTATTTTAATGTACTTATTTTTAAATTGGT [XGTACX_site8038],9.54
2,TACATAAATTAAAACACACACACACCCAAAAAAAAA [CACACA_site2261],10.5
3,TAAACACCCATACATACACACATACATACACCCATA [CACACA_site5125],10
4,TAAAGAATATTATAAACACACACTTTATAAAGAATT [CACACA_site114],9.91
5,AATGTTTAATATAACGCATGCCTTAATATAGAATGC [TGCATGCA_site463],9.59
6,CAATCATGGTTTTACACACACATGCATGTGAAAATT [CACACA_site4870],9.8
7,AAGGATCACGCACAAACACACATATTTATATTTATA [CACACA_site6405],9.95
8,TTTATTTTTATGGTCACACATATTTTTAAAACTATA [CACACA_site4372],9.77
9,ATGAATAATTAATGATGTACTTAAAAAAAAAAATAT [XGTACX_site6346],9.53
10,TTTTTTTTTATAGCTAAACACACATAAGAATATATG [CACACA_site8282],9.61
11,ACATTCACAAAATTTTGTACACATATATATATATAT [XGTACX_site3518],9.96
12,TATACATAGATATATACACACATATATTTATATACA [CACACA_site6328],9.92
13,AAAAAAAAAAGACACACACACACAAATACATACACA [CACACA_site6472],10.8
14,ATAAAATGAAATATATGTACGCATCACTTGTTGAAC [XGTACX_site4530],9.72
15,TATATACACCCACATACACACAAATAAAAAAACACC [CACACA_site3414],10.5
16,AAAGGTGTATTTAATACACACGTGTCATTAAAATTG [CACACA_site4508],9.71
17,TCATCCACATATTGTAGTACAAGATAATTGTTTATT [XGTACX_site1634],9.63
18,AAAAAAAAAAGACACACACACACATACACATACATA [CACACA_site7362],11.1
19,TATACAAGTATATAGGTGCATATATAAGTATATATT [GTGCAC_site9994],9.69

row,Sequence,gcPBM binding intensity (ln)
1,ACATCAAGCAGACACACACACACACCCACCCACCGA [CACACA_site371],10.7
2,TCATTTTATTTTTTCACACACACATATATATATATA [CACACA_site3333],10.2
3,AACATATACACGAACACACACACATATAAATAAATA [CACACA_site6380],10.4
4,AAAAAAAAAAGAAACACACACATATATATATAGAAT [CACACA_site1777],10.3
5,ATCAAAAGAAAACACACACACATACATATATATATA [CACACA_site3795],11.1
6,AAAATTTAATATAATGCACACATAAAAAAAAATTCA [CACACA_site8640],9.77
7,TATAATAATACTTATTGTACGATTAGCTTAATTCGT [XGTACX_site15],9.51
8,AAAAAATACATCAAAAGAAACATATATATATATATA [GTGCAC_negctrl_site719],9.59
9,GGAATAATATAAAACACACACATAAATATAAATATA [CACACA_site3376],10.7
10,CATTTGCACCCGCACACACACATAAAAAGAAAAATA [CACACA_site4350],11.1
11,CAATATATTTGATTTACACACTTACAATGTATTTAA [CACACA_site5632],9.79
12,CAAAATTAATAAGTCACACACACATATATAATATAT [CACACA_site798],11
13,ATAAAAAAGAAACAAACACACATACATACAAACAAA [CACACA_site4256],10.3
14,TTTCGTCATTTTGTTTTTAATTCTACAATTTAGTTA [XGTACX_negctrl_site286],9.66
15,TTTCCTTACCCTTTCCTGGTGTAGAAATTATACTCT [TGCATGCA_negctrl_site116],9.61
16,TATTATTTATATGATACACACGTACATATACACATA [CACACA_site9275],9.86
17,TATTTATAGATATATACACACATATTTATATTTATA [CACACA_site6441],9.78
18,CATACATAGATATATACACACATACCTATAAATACA [CACACA_site6513],10.2
